697 NFkB inh: lowers PMA/ionomycin-induced NF-kB signal in 697 B cells. 697 B-cell NF-kB luciferase reporter, 16 h. inhibition, % at 4 µM. hit rate 0.33% among 330,000. AID 435022; in the data active means inhibition above about 35%
Cardio protect: myocardial damage modulation in H9c2 cells; H9c2 cardiomyocytes, H2O2 injury protection, ATPLite, 2 h; protection from H2O2 cell death, % at 20 µM; hit rate 0.63% among 360,000; AID 588492;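 active means compounds giving at least 50% protection of heart cells from peroxide-induced death in the single-dose screen, raw or plate-pattern-corrected value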;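 further: 0% = DMSO wells with peroxide and 100% = DMSO wells without peroxide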
Jurkat NFkB inh: lowers PMA/ionomycin-induced NF-kB signal in Jurkat cells. AID 435003. PMA/ionomycin-induced NF-kB luciferase reporter, luminescence. hit rate 0.53% among 330,000. inhibition, % at 4 µM; in the data active means inhibition above about 50%
NR2F2 inh: blocks human COUP-TFII nuclear receptor | HEK293T NGFI-A luciferase reporter, luminescence | inhibition, % at 8.6 µM | hit rate 0.7% among 370,000 | AID 686940;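 active means inhibition above a per-plate cutoff, mean inhibition of test wells between control levels plus 3 SD, cut at about 38% in these data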;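 further: cells cotransfected with COUP-TFII expression vector driving the NGFI-A reporter; 0% = median of COUP-TF2 test wells and 100% = reporter-only cells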
Target sequence (P24468 whole entry, looked up): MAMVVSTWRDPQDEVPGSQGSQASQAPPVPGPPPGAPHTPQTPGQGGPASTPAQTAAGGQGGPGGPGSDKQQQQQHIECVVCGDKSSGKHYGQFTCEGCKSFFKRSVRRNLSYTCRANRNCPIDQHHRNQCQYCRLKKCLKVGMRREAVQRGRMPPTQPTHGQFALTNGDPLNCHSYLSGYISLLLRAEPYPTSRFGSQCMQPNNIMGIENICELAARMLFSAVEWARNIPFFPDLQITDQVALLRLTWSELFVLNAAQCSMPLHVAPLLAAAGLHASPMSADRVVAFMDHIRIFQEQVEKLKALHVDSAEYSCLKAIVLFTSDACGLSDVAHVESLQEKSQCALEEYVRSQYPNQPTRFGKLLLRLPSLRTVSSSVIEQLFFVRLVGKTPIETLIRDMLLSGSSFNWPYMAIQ
Gli-Sufu antag: blocks Gli-Sufu signaling in a luciferase reporter. Sufu-KO-LIGHT fibroblasts, Gli luciferase reporter luminescence. inhibition, % at 5 µM. hit rate 0.74% among 340,000. AID 588413;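 active means inhibition above about 55%, limit read from the data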;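 further: 0% = DMSO-treated cells and 100% = wells with medium but no cells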
TAG inh: inhibitors of triacylglycerol accumulation; H9c2 cells, Nile Red lipid (TAG) fluorescence; cells loaded with 200 µM oleic acid; inhibition, % at 12.5 µM; AID 651582; hit rate 0.66% among 230,000;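 active means pattern-corrected inhibition of lipid staining of at least 50% with the nuclear-stain viability signal not falling by more than 50%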;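 further: 0% = DMSO wells and 100% = triacsin C control wells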
Jurkat NFkB conf: lowers PMA/ionomycin-induced NF-kB signal in Jurkat cells; Jurkat NF-kB luciferase, 16 h; shares compounds with Jurkat NFkB inh; hit rate 27% among 2,700; inhibition, % at 4 µM;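 active means inhibition reaching about 45% at 4 µM in either replicate, limit read from the data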;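 further: plate controls were PMA/ionomycin stimulated DMSO wells for no effect and unstimulated DMSO wells for full effect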
* hit, by the source's call; nt = not tested or not shown. An excerpt weighted towards active compounds, which were near 2.6% of everything screened.

SMILES | 697 NFkB inh | Cardio protect | Jurkat NFkB inh | NR2F2 inh | Gli-Sufu antag | TAG inh | Jurkat NFkB conf
CC(C)COc1ccc(-c2csc(N3CCC(C(N)=O)CC3)n2)cc1 | nt | nt | nt | 24 | nt | nt | nt
COC(=O)c1ccc(C)c(NS(=O)(=O)c2ccc3c(c2)OCCO3)c1 | 3 | 2 | 58* | nt | 49 | nt | 52*
C[C@H](CO)N1C[C@H](C)[C@H](CN(C)C(=O)Nc2cccc3ccccc23)Oc2ncc(Br)cc2C1=O | nt | nt | nt | -11 | nt | nt | nt
COc1ccc(-c2nc(CN3CCN(Cc4ccccc4)CC3)c(C)o2)cc1 | -22 | 5 | -2 | 5 | 21 | nt | nt
COc1ccc(OC)c(Nc2cc(-c3ccccc3)nc(N)n2)c1 | 30 | nt | 56* | -54 | 47 | nt | 44
COc1ccc(C(=O)N/N=C(\C)c2ccccn2)cc1OC | -50 | 49 | 96* | -45 | 95* | 29 | 16
COc1ccc(-n2c(Cc3cccs3)nnc2SCC(=O)Nc2cccc3ccccc23)cc1 | nt | nt | nt | -12 | nt | nt | nt
Cc1nc(N2CCN(C(=O)c3ccco3)CC2)c2c3c(sc2n1)CCCC3 | 3 | 12 | 13 | 8 | 16 | nt | nt
CCc1ccc(CCC(=O)Nc2sc3c(c2C#N)CCCC3)o1 | 1 | -4 | 56* | -6 | -2 | nt | 25
CCN(Cc1ccccc1)c1ccc(/C=N/N=C(N)N)cc1 | -37 | -5 | 61* | -5 | 23 | nt | 13
O=C(OCc1ccc([N+](=O)[O-])cc1)c1cc([N+](=O)[O-])ccc1N1CCOCC1 | -18 | 0 | 19 | -9 | 9 | 2 | nt
COc1cccc2sc(Nc3nnc(-c4ccccc4Cl)o3)nc12 | -30 | 0 | 58* | -6 | 3 | 21 | 45
Cc1[nH]c2ccccc2c1CCN(Cc1cccs1)C(=O)Nc1cccc2c1OCO2 | nt | nt | nt | -24 | nt | nt | nt
COc1ccc(/C=C2/C(=O)OCc3cc(OC)c(OC)cc32)cc1 | -68 | 13 | 55* | -10 | 4 | nt | 48*
COc1ccc(Nc2nc(N3CCCC3)nc(N3CCCC3)n2)c(OC)c1 | -1 | -15 | 23 | 3 | 12 | nt | nt
CN(CCO)c1cccc2c1S(=O)(=O)N(Cc1cn(Cc3cccc(F)c3)nn1)Cc1ccccc1O2 | nt | nt | nt | -7 | nt | nt | nt
Cc1cc(NC(=O)c2ccc3c(c2)OCCO3)ccc1NC(=O)c1cc2ccccc2o1 | -5 | 30 | -16 | 16 | 6 | 7 | nt
Cc1cccc(NC(=S)N/N=C/c2cccc(O)c2)c1C | -46 | -2 | 62* | 24 | -10 | 13 | 8
COc1cc(OC)cc(-n2nnnc2SCC(=O)N2CCCC2)c1 | 15 | 12 | -3 | -10 | 3 | nt | nt
COc1ccc(C(=O)CN2Cc3ccccc3C2=N)cc1 | -202 | 5 | -157 | -56 | -54 | 9 | -76
O=C(COC(=O)c1cccc(OC(F)F)c1)Nc1cccc(S(=O)(=O)N2CCCC2)c1 | 1 | -13 | 63* | 7 | -4 | 0 | 11
COc1ccc2c(c1)CNC2CS(=O)(=O)NCc1ccc(F)cc1 (stereo not drawn) | nt | nt | nt | -10 | nt | nt | nt
Cc1ccc(C2=NN(C(=O)CSc3nccn3C)C(c3ccco3)C2)cc1 (stereo not drawn) | 8 | 20 | 63* | 16 | 12 | -5 | 20
COc1ccc(CN(C(=O)c2ccc3c(c2)OCCO3)C(C(=O)NC2CCCCC2)c2ccc3ncccc3c2)cc1 (stereo not drawn) | 10 | 18 | -7 | 15 | -1 | nt | nt
CCCCC(=O)NC(c1ccccc1OC)c1ccc2cccnc2c1O (stereo not drawn) | -11 | 33 | 42 | -15 | 48 | 91 | nt
Cc1ccc(O)c(-c2cc(-c3ccc(F)cc3)no2)c1 | -230 | -17 | -193 | -44 | 35 | -7 | -144
COc1ccc(CNCC#CC2=CCCCC2)c(OC)c1 | nt | nt | nt | -39 | nt | nt | nt
Cc1ccc(-c2cc(C(=O)N3CCCCCC3)no2)cc1 | -229 | -13 | -182 | -45 | -67 | nt | -115
COc1cccc(N2CCN(CC(=O)NCc3c(F)cccc3F)CC2)c1 | nt | nt | nt | -3 | nt | nt | nt
COc1ccc2cc(C(=O)NCCc3ccccc3)[nH]c2c1 | -42 | 5 | -76 | -32 | 14 | nt | nt
